Source: PubChem BioAssay (Tox21)
The source made the active and inactive calls. Unless noted, calls follow the shape of the dose curve; as a rule, active = well fitted curve in the direction sought with a large enough effect in the repeat runs; inconclusive = weak or mixed curves; inactive = no such curve, though single readings can be large; an effect the other way counts as inactive or inconclusive.

Legend:
[1] = qHTS assay for small molecules that induce genotoxicity in human embryonic kidney cells expressing luciferase-tagged ATAD5 (AID 651632); also: nearly all actives have a fitted effect of over 15% in size
Summary of the method: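 HEK293T cells carrying a luciferase reporter tagged to ATAD5 were exposed to compound or DMSO vehicle for 16 hr at 37C, 5% CO2. Amplite was added, and after 30 min at room temperature luciferase activity was read as a marker of ATAD5 induction.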

[2] = qHTS assay for small molecule agonists of the p53 signaling pathway - cell viability (AID 651633; calls by dose curve;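 also: p53RE-bla HCT reporter cells with a stable beta-lactamase p53 reporter; nearly all actives have a fitted effect of over 30% in size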)
Summary of the method: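 p53RE-bla cells were treated with compound for 16 hours at 37 C. Cytotoxicity was then measured as CellTiter-Glo luminescence after 30 min at room temperature.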

[3] = qHTS assay for small molecules that induce genotoxicity in human embryonic kidney cells expressing luciferase-tagged ATAD5 - cell viability (AID 651634; calls by dose curve; also: nearly all actives have a fitted effect of over 25% in size)
Summary of the method: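 HEK293T cells expressing luciferase-tagged ATAD5 were exposed to compound or DMSO for 15.5 hr at 37C, 5% CO2. Viability was then read as live-cell protease activity by CellTiter-Fluor fluorescence after 30 min at 37C.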

[4] = qHTS assay for small molecule disruptors of the mitochondrial membrane potential - cell viability (AID 720634; calls by dose curve;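 also: human HepG2 liver cancer cells; nearly all actives have a fitted effect of over 20% in size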)
Summary of the method: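 HepG2 cells seeded overnight at 37 C, then exposed to compound or DMSO for 1 hr at 37 C, 5% CO2. m-MPI dye added, then CellTiter-Glo for 30 min at room temperature; viability read as ATP luminescence.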

[5] = qHTS assay to test for compound auto fluorescence at 590 nm (red) in HepG2 cells (AID 720674)
Summary of the method: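 Fluorescence at 590 nm emission following 540 nm excitation was recorded from HepG2 wells one hour after compound transfer, with DMSO-only wells as vehicle and Rose Bengal sodium equivalency as the scale.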

[6] = qHTS assay to test for compound auto fluorescence at 535 nm (green) in HepG2 cells (AID 720675)
[7] = qHTS assay to test for compound auto fluorescence at 460 nm (blue) in HEK293 cells (AID 720678)
Summary of the method: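 Blue-channel (Ex/Em 405/460 nm) intensity measured in HEK293 cultures after overnight compound exposure at 37C; signal expressed relative to triamterene. Cells plated 2,000 per well in 10% dialyzed FBS medium and allowed 4-5 hr to attach.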

[8] = qHTS assay to test for compound auto fluorescence at 590 nm (red) in HEK293 cells (AID 720679)
Summary of the method: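 Red-channel autofluorescence (Ex/Em 540/590 nm; Rose Bengal sodium reference) was measured after overnight 37C, 5% CO2 exposure of attached HEK293 cells, 2,000 per well in medium with 10% dialyzed FBS.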

[9] = qHTS assay to test for compound auto fluorescence at 535 nm (green) in HEK293 cells (AID 720680)
[10] = qHTS assay to test for compound auto fluorescence at 460 nm (blue) in HEK293 cell free culture (AID 720681)
Summary of the method: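 Compounds were added to cell-free DMEM with 10% FBS and fluorescence read directly. The blue channel used 405 nm excitation and 460 nm emission, with triamterene as the reference fluorophore.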

[11] = qHTS assay to test for compound auto fluorescence at 535 nm (green) in HEK293 cell free culture (AID 720682)
Summary of the method: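 Compounds were pin-transferred into cell-free DMEM with 10% FBS, and green fluorescence was read at excitation 485 nm and emission 535 nm. Intensities were expressed as fluorescein-equivalent values.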

[12] = qHTS assay to test for compound auto fluorescence at 590 nm (red) in HEK293 cell free culture (AID 720683)
Summary of the method: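 Cell-free wells of DMEM with 10% FBS received compound, and intrinsic fluorescence was read at excitation/emission 540/590 nm. Values expressed as equivalence to Rose Bengal sodium.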

[13] = qHTS assay to test for compound auto fluorescence at 590 nm (red) in HepG2 cell free culture (AID 720684)
Summary of the method: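 Compound was pinned into wells holding MEM with 10% FBS and no cells, and red fluorescence was read at Ex/Em 540/590 nm. Signal is expressed as auto fluorescence equivalency relative to Rose Bengal sodium.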

[14] = qHTS assay to test for compound auto fluorescence at 460 nm (blue) in HepG2 cell free culture (AID 720685)
Summary of the method: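 Compound (23 nL) or DMSO pinned into cell-free MEM with 10% FBS; blue fluorescence read at 405/460 nm excitation/emission, expressed as auto-fluorescence equivalency to triamterene.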

[15] = qHTS assay to test for compound auto fluorescence at 535 nm (green) in HepG2 cell free culture (AID 720686)
[16] = qHTS assay to test for compound auto fluorescence at 460 nm (blue) in HepG2 cells (AID 720687)
Summary of the method: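 HepG2 cells in MEM with 10% FBS, attached overnight at 37 C, were exposed to compound or DMSO for 1 hr at 37 C, 5% CO2. Blue fluorescence was read at 405/460 nm, with triamterene as reference fluorophore.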

[17] = molecular target: Glucocorticoid receptor (Homo sapiens) (UniProt P04150); experiment: qHTS assay to identify small molecule agonists of the glucocorticoid receptor (GR) signaling pathway (AID 720691; active = well fitted activation curve with a large enough effect in the signal ratio in the repeat runs, not every such curve was filed as active; inconclusive = weak or mixed curves, or effect the other way; inactive = no such curve, though single readings can be large or run the other way; the % refers to the signal ratio; also: potency is read from the fitted curve at half-maximal effect); settings: GR-bla HeLa, beta-lactamase reporter ratio, 18 h; activation: at 62.4 µM (top of the series)
Glucocorticoid receptor (Homo sapiens), sequence (P04150 whole entry, looked up): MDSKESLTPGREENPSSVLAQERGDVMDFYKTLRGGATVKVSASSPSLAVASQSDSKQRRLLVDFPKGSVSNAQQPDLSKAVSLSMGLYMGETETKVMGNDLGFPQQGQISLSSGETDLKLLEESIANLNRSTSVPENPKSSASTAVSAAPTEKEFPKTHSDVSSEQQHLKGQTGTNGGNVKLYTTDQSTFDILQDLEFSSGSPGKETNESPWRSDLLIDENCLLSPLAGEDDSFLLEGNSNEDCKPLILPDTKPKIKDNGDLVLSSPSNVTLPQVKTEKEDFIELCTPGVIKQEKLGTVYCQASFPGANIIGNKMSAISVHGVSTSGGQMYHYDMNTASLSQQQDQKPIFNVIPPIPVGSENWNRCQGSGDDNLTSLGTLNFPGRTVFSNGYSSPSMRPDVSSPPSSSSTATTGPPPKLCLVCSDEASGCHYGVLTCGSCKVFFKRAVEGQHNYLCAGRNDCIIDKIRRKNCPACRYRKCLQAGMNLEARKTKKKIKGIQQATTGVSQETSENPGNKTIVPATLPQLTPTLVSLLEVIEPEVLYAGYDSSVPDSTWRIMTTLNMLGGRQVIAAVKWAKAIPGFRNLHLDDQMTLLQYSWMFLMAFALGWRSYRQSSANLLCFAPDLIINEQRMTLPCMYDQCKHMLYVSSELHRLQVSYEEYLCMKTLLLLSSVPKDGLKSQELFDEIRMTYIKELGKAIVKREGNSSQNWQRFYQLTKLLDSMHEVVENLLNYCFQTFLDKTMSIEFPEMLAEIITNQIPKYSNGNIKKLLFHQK
Summary of the method: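 GR-bla HeLa cells (beta-lactamase reporter under glucocorticoid response element) were plated 4 h at 37 C/5% CO2, given compounds in DMSO, and incubated 18 h at 37 C. LiveBLAzer B/G FRET substrate was added for 2 h at room temperature, then fluorescence intensity read.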

[18] = molecular target: Glucocorticoid receptor (Homo sapiens) (UniProt P04150); experiment: qHTS assay to identify small molecule antagonists of the glucocorticoid receptor (GR) signaling pathway (AID 720692; active = well fitted inhibition curve with a large enough effect in the signal ratio in the repeat runs, not every such curve was filed as active; inconclusive = weak or mixed curves, or effect the other way; inactive = no such curve, though single readings can be large or run the other way; the % refers to the signal ratio; also: potency is read from the fitted curve at half-maximal effect)
Summary of the method: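 GR-bla HeLa cells (beta-lactamase reporter under glucocorticoid response element) were pre-plated 4 h at 37 C, treated with compounds plus 5 nM dexamethasone (final) for 18 h, then read by LiveBLAzer B/G FRET fluorescence after 2 h.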

Measured: Potency

COc1ccc(C2(C#N)CCC(C(=O)O)CC2)cc1OC1CCCC1 (stereo not given)
inactive: all assays above

CC(C)=CCC/C(C)=C/C=C/C(C)=C/C=C/C(C)=C/C=C/C=C(C)/C=C/C=C(C)/C=C/C=C(\C)CCC=C(C)C
inactive: all assays above

C[C@@H]1C[C@H]2C3C[C@H](F)C4=CC(=O)C=CC4(C)[C@@]3(F)[C@@H](O)CC2(C)[C@@]1(O)C(=O)COC(=O)C(C)(C)C (stereo not given in full)
active: [17] 6.7 nM [inconclusive]
not listed: [18]
inactive: all other assays above

NS(=O)(=O)c1cc2c(cc1Cl)NC(Cc1ccccc1)NS2(=O)=O (stereo not given)
inactive: all assays above

O=C(OC1C[C@@H]2CC3C[C@H](C1)N2CC3=O)c1c[nH]c2ccccc12 (stereo not given in full)
inactive: all assays above

Cc1c(O)cc2c(c1C)O[C@](C)(CCC[C@H](C)CCC[C@H](C)CCCC(C)C)CC2
not listed: [17]
inactive: all other assays above

CC[C@H](C)[C@@H]1NC(=O)[C@H](Cc2ccc(O)cc2)NC(=O)[C@@H](N)CSSC[C@@H](C(=O)N2CCC[C@H]2C(=O)N[C@@H](CC(C)C)C(=O)NCC(N)=O)NC(=O)[C@H](CC(N)=O)NC(=O)[C@H](CCC(N)=O)NC1=O
inactive: all assays above

CC(=O)N=c1sc(S(N)(=O)=O)nn1C
inactive: all assays above

CC(=O)OCC(=O)[C@@]1(O)[C@H](C)C[C@H]2[C@@H]3C[C@H](F)C4=CC(=O)C=C[C@]4(C)[C@H]3[C@@H](O)C[C@@]21C
active: [17] 26.8 nM [inconclusive]
not listed: [18]
inactive: all other assays above

CCN(CC)CCC(=O)N1c2ccccc2Sc2ccc(C(F)(F)F)cc21
active: [18] 23900 nM
inactive: all other assays above

COc1ccc2c(c1)N(C[C@H](C)CN(C)C)c1ccccc1S2
not listed: [18]
inactive: all other assays above

O=c1[nH]cnc2[nH]cc(CN3CCCCC3)c12
inactive: all assays above

CCCCCCCCCCCC(=O)N(CCO)CCO
not listed: [18]
inactive: all other assays above

CCCc1ccc(C(=O)O)cc1
not listed: [17]
inactive: all other assays above

CN1CCN2c3ncccc3Cc3ccccc3C2C1 (stereo not given)
inactive: all assays above

CS(=O)(=O)c1ccc(C2=C(c3ccccc3)C(=O)OC2)cc1
inactive: all assays above

CN(C)CCC=C1c2ccccc2C(C)(C)c2ccccc21
not listed: [17] | [18]
inactive: all other assays above

OCCN1CCN(CC/C=C2/c3ccccc3Sc3ccc(Cl)cc32)CC1
inactive: all assays above

O=c1oc2cc(O)ccc2s1
not listed: [18]
inactive: all other assays above

CN(C)CCCN1c2ccccc2C(C)(C)c2ccccc21
not listed: [18]
inactive: all other assays above

COc1cc(NCCCC(C)N)c2ncccc2c1 (stereo not given)
not listed: [18]
inactive: all other assays above

C=CCCCCCCCCC(=O)OC
inactive: all assays above
